From PubChem BioAssay (NCI)
About 83,000 compounds went through this panel and 20% of them were active in at least one assay; those are over-represented in the sample as a whole.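 Each cell line was grown in a 96-well plate and treated with one concentration of compound for 48 hours. Values below 10 were considered active.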 A number with no mark means an inactive call. Calls of active or inactive are those of the source.

Test system: NCI-H460 lung
Assay: NCI-60 one-dose screen, 48 h (100 = growth as untreated, 0 = no growth, -100 = all killed)
Settings: 10 µM unless noted

SMILES | growth
CCOC(=O)c1ccccc1NC(c1ccccc1)c1ccc2cccnc2c1O (stereo not given) | 6.16% (active)
O=S(=O)(NCCCNc1nccc(-c2c(-c3ccc(O)cc3)nc3sccn23)n1)c1ccc(F)cc1 | 1.37% (active)
C=CCc1cc(Cl)cc2c(OC(C)=O)c(C(C)=O)c(-c3ccccc3)nc12 | 106%
NC(=O)c1cccc(N2Cc3ccccc3OC3=C2C(=O)c2c(O)ccc(O)c2C3=O)c1 | -27.5% (active)
Cc1cccc(NC(=O)c2sc3nc4c(cc3c2N)CCC4)c1C | 10.8%
COc1ccc(/C=C2\CCCC3=C2NC(C)=NC3c2ccc(OC)c(OC)c2)cc1OC (stereo not given) | 0.649% (active)
COc1cc(NS(C)(=O)=O)ccc1Nc1c2ccc([N+](=O)[O-])cc2nc2c(C)cccc12 | -25.4% (active)
CC/C=C\C[C@H](O)C/C=C1/C(=O)C(Cl)=C[C@@H]1C/C=C\CCCC(=O)O | 97.7%
CCC(=O)Oc1cc(/C=C/C(=O)O[C@H]2C[C@H]3CN4CCc5c([nH]c6cc(OC)ccc56)[C@@H]4C[C@@H]3[C@@H](C(=O)OC)[C@@H]2OC)ccc1OC | 93.5%
Nc1ccccc1C#C/C=C\C#Cc1cccc(O)c1 | 34.7%
O=C(CSc1nc(-c2ccc(Cl)cc2)cn1-c1ccc(Cl)cc1)c1ccc(Br)cc1 | 50.8%
C=CCOc1cccc(/C=C/C(=O)c2sc(Nc3cccnc3)nc2C)c1 | 81.2%
CC(=O)Nc1nc(C(=O)N2N=C(C)/C(=C/c3cccs3)C2=O)cs1 | 107%
COc1cc(C2C=C(C)N=C3SC(C)=NN32)cc(OC)c1OC (stereo not given) | 114%
COc1cc(C2C=C(C)N=C3SC=CN32)cc(OC)c1OC (stereo not given) | 105%
COc1ccc(C2=NN(c3ccc(S(N)(=O)=O)cc3)C(c3cn(-c4ccccc4)nc3-c3ccc(Cl)cc3)C2)cc1 (stereo not given) | 89%
O=C(CCCn1c2c(sc3ccccc32)c(=O)n2nnc(-c3ccccc3)c12)NCCc1cnc[nH]1 | -93.2% (active)
CCOC(=O)C1=C(CSC(=S)N(C2CCCCC2)C2CCCCC2)N(C)C(=O)NC1c1ccccc1 (stereo not given) | 12.7%

SMILES | growth
COc1cccc(-c2nc3sccn3c2-c2ccnc(NCCNS(=O)(=O)c3ccccc3)n2)c1 | 62.4%
COC(=O)c1ccc2nc(-c3cc4ccccc4n3C)n(CCCCOc3cc4c(cc3OC)C(=O)N3CCC[C@H]3C=N4)c2c1 | -25.9% (active)
CN(C)c1nc(N)c(N=O)c(N)n1 | 110%
COc1cc(C(=O)/C=C/c2cc(C(=O)c3cc(OC)c(OC)c(OC)c3)ccc2OC)ccc1N | -15.6% (active)
COc1ccc(C2CC(c3cccs3)=NN2c2ccc(S(=O)(=O)NC(=O)Nc3ccc(C)cc3)cc2)cc1 (stereo not given) | 103%
COc1cccc(/C=C2\SC(N3CCN(c4ccccn4)CC3)=NC2=O)c1 | 107%
Nc1nc(N)c2nc(CNc3ccc(C(=O)CC(CCC(=O)O)C(=O)O)cc3)cnc2n1 (stereo not given) | 19.8%
Cc1ccc2nc(SCn3nnc4ccccc4c3=O)[nH]c2c1 | 99.5%
O=C1Nc2cc(Cl)ccc2Oc2cc(Oc3ccccc3)ccc21 | 25.1%
OC1CC2c3ccccc3C1c1ccccc12 (stereo not given) | 110%
N#Cc1ncc(-c2ccc(F)c(F)c2F)c(NC2CCCCCC2)n1 | 98.9%
CC(C)(C)c1ccc(S(=O)(=O)Oc2ccc3c4c(c(=O)oc3c2)CCCCC4)cc1 | 43.2%
CC(Cc1nnc(SCC(=O)Nc2ccc(I)cc2)n1N)c1ccccc1 (stereo not given) | 96.1%
CCN(Cc1ccc(CN(CC)C(=O)C(Cl)(Cl)Cl)cc1)C(=O)C(Cl)(Cl)Cl | 86.7%
NC(=O)NC(=O)/C=C/C(=O)OCCCl | 104%
CC(=O)OCC1OC(OCC2OC(OC(C)=O)C(OC(C)=O)C(OC(C)=O)C2OC(C)=O)C(OC(C)=O)C(OC(C)=O)C1OC(C)=O (stereo not given) | 104%
O=C1c2ccccc2C(=O)c2c1oc1oc3c(c(=O)c21)c(=O)n(-c1ccccc1)c1ccccc31 | 33.6%
